Most compounds without a hit are left out; they make up all but 5.3% or so of the library.
VACV Venus inh: vaccinia inhibition (Venus reporter); Vaccinia virus Venus reporter expression, fluorescence; Potency, µM (series often up to 36.5 µM), actives largely listed as inhibitors; actives 0.46% (n = 330,000); calls by dose curve; tested in A549 cells; further: nearly all actives have a fitted effect of over 30% in size
Marburg entry inh: blocks Marburg virus binding to or entry into cells; Marburg virus pseudotyped entry inhibition, cell reporter; Potency, µM (top dose mostly 37.8 µM), actives largely listed as inhibitors; actives 1.8% (n = 300,000); AID 540276; calls by dose curve; tested in HEK293 cells
Lassa entry inh: inhibitors of Lassa virus binding or cell entry. Lassa virus pseudotype entry inhibition, cell reporter. Potency, µM (top dose mostly 37.9 µM), most hits filed as inhibitors. actives 1.2% (n = 300,000). AID 540256; calls by dose curve; tested in HEK293 cells; further: nearly all actives have a fitted effect of over 50% in size
FMDV antiviral: foot and mouth disease virus antiviral activity; Potency, µM (doses to about 57.9 µM), actives largely listed as inhibitors; actives 1.2% (n = 410,000); AID 1159524; FMDV antiviral cell-based qHTS; calls by dose curve; tested in HEK293T cells; further: read-out not given here; nearly all actives have a fitted effect of over 45% in size
HCV inh: inhibitors of hepatitis C virus infection; Huh7.5.1 HCVcc-Cre infection, luciferase reporter, 44 h; Potency, µM (series often up to 41.8 µM), hits mostly inhibitors; actives 3.4% (n = 340,000); active means well fitted inhibition curve with a large enough effect; inconclusive means small, poorly fitted or top-dose-only effect, or another doubt; inactive means no such curve, though single readings can be large or run the other way
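Antiviral activity was scored by luciferase reporter output from cells infected with HCVcc-Cre (~0.5 moi) in presence of compound, 44 h infection period, cells seeded 1,000/well 4 h prior.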
Vaccinia mCherry: inhibitors of vaccinia virus infection (mCherry reporter signal); actives 0.63% (n = 310,000); Vaccinia virus mCherry reporter infection, fluorescence; Potency, µM (series often up to 36.5 µM), most hits filed as inhibitors; calls by dose curve; tested in A549 cells; further: nearly all actives have a fitted effect of over 35% in size
Of the large screens only hits and unclear results are named; the others gave an inactive call.

CCc1nnc(SCc2nc(-c3ccccc3Cl)oc2C)c2cc3sc(C)cc3n12	Lassa entry inh inconclusive (no result: Marburg entry inh, HCV inh)
COc1ccc2c(c1OC)CN1CCc3cc4c(cc3[C@H]1C2)OCO4	FMDV antiviral inconclusive, HCV inh 11µM, Vaccinia mCherry inconclusive (no result: Marburg entry inh, Lassa entry inh)
Cc1cccc(C(=O)N2CCc3cc(CNC(=O)c4ccnn4C)ccc32)c1	Lassa entry inh inconclusive, FMDV antiviral 20µM (no result: Marburg entry inh, HCV inh)
Cc1c(C)n(CCCN(C)C)c2ncnc(NC3CCCCC3)c12	VACV Venus inh inconclusive, Marburg entry inh 10µM, Lassa entry inh inconclusive
CCC(=O)NC(c1ccc(OC)c(OC)c1)c1cc(Cl)c2cccnc2c1O (centres undefined)	VACV Venus inh inconclusive, Marburg entry inh inconclusive, Lassa entry inh inconclusive, HCV inh inconclusive, Vaccinia mCherry 11µM
C(=N\NC1=Nc2cccc3cccc1c23)/c1ccccn1	VACV Venus inh inconclusive, HCV inh 2.8µM, Vaccinia mCherry inconclusive (no result: Marburg entry inh, Lassa entry inh)
CCC1CN(CCNC(=O)c2ccc3c(c2)OCO3)Cc2cc(OC)ccc2O1 (centres undefined)	none (no result: Marburg entry inh, Lassa entry inh, HCV inh)
O/N=C/c1ccc2cccc(OCc3ccccc3)c2n1	HCV inh inconclusive (no result: VACV Venus inh, Marburg entry inh, Lassa entry inh, Vaccinia mCherry)
O=C(N/N=C/c1ccc(OC(F)F)cc1OC(F)F)NC1CCCCC1	Lassa entry inh 11µM, HCV inh inconclusive
CC(O)(COc1ccccc1)c1ccc2c(c1)CN(Cc1ccccn1)CCO2 (centres undefined)	none (no result: Marburg entry inh, Lassa entry inh, HCV inh)
COc1ccccc1NC(=O)CSc1c2c(nc3ccccc13)CCC2	VACV Venus inh inconclusive, FMDV antiviral inconclusive
O=C(C1CCCN(S(=O)(=O)c2ccccc2)C1)N1CCN(c2ccccc2)CC1 (centres undefined)	FMDV antiviral inconclusive, HCV inh inconclusive
CC(C)(Oc1ccc(Cl)cc1)C(=O)Nc1ccncc1	VACV Venus inh inconclusive, Marburg entry inh inconclusive, FMDV antiviral inconclusive, HCV inh 11µM (no result: Vaccinia mCherry)
COc1ccccc1Nc1ncnc2c1c(C)c(C)n2CCCN(C)C	HCV inh 4µM (no result: VACV Venus inh, Marburg entry inh, Lassa entry inh, Vaccinia mCherry)
CC(=NNC(=S)Nc1ccc(C)cc1)c1ccccn1	VACV Venus inh inconclusive, Marburg entry inh inconclusive, Lassa entry inh inconclusive, HCV inh inconclusive, Vaccinia mCherry inconclusive
COc1ccc(S(=O)(=O)N2c3ccccc3OCC2C)cc1 (centres undefined)	Lassa entry inh inconclusive, HCV inh inconclusive, Vaccinia mCherry inconclusive
O=C(NCc1ccccc1Cl)c1ccc2c(c1)N(Cc1ccccc1)C(=O)CS2	none (no result: Marburg entry inh, HCV inh)
CCCCC[C@@H]1C=C(C(=O)O)[C@H](c2ccc(CC)cc2)N1S(=O)(=O)c1ccc(C)cc1	none (no result: Marburg entry inh, Lassa entry inh)
COc1ccc(C=NNc2nc3ccccc3s2)cc1	Marburg entry inh 7.1µM, Lassa entry inh inconclusive, Vaccinia mCherry inconclusive
COc1ccc(NC(=O)CNC(c2ccccc2)c2ccccc2)cc1	none (no result: VACV Venus inh, Marburg entry inh, Lassa entry inh, Vaccinia mCherry)
COc1ccc(C)cc1NC(c1nnc(-c2ccccc2)o1)c1ccc(F)cc1Cl (centres undefined)	Marburg entry inh inconclusive (no result: HCV inh)
NC(=S)c1ccc[n+]([C@@H]2O[C@@H](COP(=O)([O-])OP(=O)(O)OC[C@H]3O[C@@H](n4cnc5c(N)ncnc54)[C@H](OP(=O)(O)O)[C@@H]3O)C(O)C2O)c1 (some centres undefined)	none (no result: VACV Venus inh, FMDV antiviral, HCV inh, Vaccinia mCherry)
Cc1cc(C(=O)COC(=O)c2ccc3c(c2)NC(=O)CS3)c(C)n1CC1CCCO1 (centres undefined)	Marburg entry inh inconclusive, FMDV antiviral 28µM, HCV inh inconclusive
C=C(C)C1CC=C(C)/C(=N/NC(=O)COc2ccc(C)cc2)C1 (centres undefined)	Marburg entry inh inconclusive (no result: VACV Venus inh, Vaccinia mCherry)
COCCn1c(=NC(=O)C2COc3ccccc3O2)sc2cc(S(N)(=O)=O)ccc21 (centres undefined)	Lassa entry inh inconclusive
COc1ccccc1NC(=S)NN=C(C)c1ccccn1	VACV Venus inh inconclusive, Marburg entry inh inconclusive, Lassa entry inh 0.28µM, HCV inh inconclusive, Vaccinia mCherry inconclusive
Cc1c(C(=O)N2CC3CCC2C3)sc2ncnc(NCCc3c[nH]c4ccccc34)c12 (centres undefined)	FMDV antiviral inconclusive, Vaccinia mCherry inconclusive (no result: Marburg entry inh, Lassa entry inh, HCV inh)
C/C(=N\NC(=O)c1cc2c(s1)CCC(C)C2)c1ccncc1 (centres undefined)	Marburg entry inh inconclusive, HCV inh 25µM
COc1ccccc1OCCn1c(CCNC(=O)C2CCCCC2)nc2ccccc21	none (no result: Marburg entry inh, Lassa entry inh, FMDV antiviral, HCV inh)
